This is a sample that favours compounds with a hit; in the whole collection about 2% have one here.
NPR2 activator = GC-B (human) receptor activation; P20594; HEK293-GC-B cells, CNP EC30, cGMP TR-FRET; 0% at EC30 CNP, 100% saturating CNP; activation, % at 10 µM; 0.11% of 370,000 active;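 active = activation at 10 µM reaching about 35% in either raw or pattern-adjusted values, limit read from the data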
GC-A act = GC-A (human) enzyme activation | P16066 | HEK293 GC-A cells, cGMP TR-FRET, EC30 ANP; 0% at EC30 ANP, 100% saturating ANP | activation, % at 10 µM | 0.14% of 370,000 active | AID 1671463; in the data active = activation above about 40%
FAS TE block = inhibitors of human fatty acid synthase thioesterase domain | recombinant FAS-TE, OMFH fluorogenic substrate, fluorescence endpoint | inhibition, % at 15 µM | P49327 | 0.67% of 360,000 active;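 active = compounds whose normalised, plate-corrected inhibition of enzyme fluorescence in the single-dose primary screen is 50% or more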;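 note: 0% = DMSO with enzyme and 100% = substrate without enzyme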
ADAM17 inh = inhibitors of human ADAM17 | 0.83% of 370,000 active | recombinant ADAM17, EDANS/DABCYL FRET peptide cleavage | AID 720648 | inhibition, % at 6.95 µM;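 active = inhibition above the mean of compounds lying between control limits plus 3 SD, set per campaign, cut at about 8.5% in these data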;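 note: 0% = DMSO-only wells as the low control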
Target sequence (P78536 215-824 limits assumed): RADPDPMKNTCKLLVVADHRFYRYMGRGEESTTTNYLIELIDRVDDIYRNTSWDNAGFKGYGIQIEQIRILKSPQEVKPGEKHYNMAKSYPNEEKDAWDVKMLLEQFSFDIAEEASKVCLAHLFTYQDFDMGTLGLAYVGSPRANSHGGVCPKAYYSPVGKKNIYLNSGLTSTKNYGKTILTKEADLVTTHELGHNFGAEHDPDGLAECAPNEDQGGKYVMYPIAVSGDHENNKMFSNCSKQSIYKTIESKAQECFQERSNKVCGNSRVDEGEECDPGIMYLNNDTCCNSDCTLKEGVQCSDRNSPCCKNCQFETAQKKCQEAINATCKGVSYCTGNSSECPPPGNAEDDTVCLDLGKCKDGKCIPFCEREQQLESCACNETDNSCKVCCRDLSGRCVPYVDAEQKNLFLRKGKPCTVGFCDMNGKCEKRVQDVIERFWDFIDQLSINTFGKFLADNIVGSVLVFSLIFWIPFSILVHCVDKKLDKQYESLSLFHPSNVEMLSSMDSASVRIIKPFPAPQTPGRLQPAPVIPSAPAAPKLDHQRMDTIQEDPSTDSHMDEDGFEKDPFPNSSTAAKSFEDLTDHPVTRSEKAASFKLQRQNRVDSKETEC
ADAM10 inh = inhibitors of human ADAM10 | O14672 | recombinant ADAM10, EDANS/DABCYL FRET peptide cleavage, 3 h | inhibition, % at 7 µM | 0.62% of 370,000 active | AID 720582;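 active = inhibition above a per-campaign cutoff equal to the mean of compounds falling between control-based bounds plus 3 SD, cut at about 20% in these data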;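 note: 0% = DMSO wells while the 100% control is not disclosed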
ADAM10 ctr = ADAM10 inhibition, counter-screen for ADAM17 exosite hits; AID 743256; 47% of 2,900 active; shares compounds with ADAM17 inh; recombinant ADAM10, EDANS/DABCYL FRET peptide cleavage, 3 h; inhibition, % at 6.95 µM;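 active = mean inhibition over the triplicate runs exceeds the activity threshold set in the earlier primary screen, cut at about 20% in these data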;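 note: 0% = DMSO wells and 100% = marimastat wells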
ADAM17 confirm = confirmation of inhibitors of human ADAM17 | shares compounds with ADAM17 inh | recombinant ADAM17, EDANS/DABCYL QFRET peptide cleavage | inhibition, % at 6.95 µM | 65% of 2,900 active | AID 743257;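 active = mean inhibition across replicates above the hit cutoff set in the primary screen, cut at about 8.5% in these data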;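 note: 0% = DMSO wells and 100% = marimastat wells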
* = called active by the depositor; nt = no result shown.

SMILES | NPR2 activator | GC-A act | FAS TE block | ADAM17 inh | ADAM10 inh | ADAM10 ctr | ADAM17 confirm
O=C(C1CCN(c2cncnc2)CC1)N1CCOCC1 | 3.6 | 3.1 | nt | -3.4 | -16.1 | nt | nt
CCN(c1cccc(C(F)(F)F)c1)S(=O)(=O)c1ccc2c(c1)CCN2C(C)=O | -1.5 | -5.1 | 37.7 | 8.7* | 10.5 | 20.3* | 10.7*
CCOc1ccc(CN(C)Cc2cc(=O)oc3c(C)c(C)ccc23)cc1OC | -0.8 | -5.5 | 20.5 | 9.4* | 7.3 | -3.7 | -1.4
Cc1nc(C)c(-c2nnc(-c3ccc(C(C)(C)C)cc3)o2)cc1C(=O)NN | 3.4 | -1.8 | -11.4 | 10.1* | 13.5 | 1.5 | 5.1
O=C(NCC(c1ccc(F)cc1)N1CCOCC1)c1ccc(Br)o1 (centres undefined) | -7.2 | -8.6 | -7.5 | 11.2* | 0.7 | 18.8 | 11.2*
C=CCOC(=O)C1=C[C@H](C2CCCCC2)C[C@H](OCc2ccc(CO)cc2)O1 | -0.2 | -0.9 | 8.3 | -2.7 | 5.6 | nt | nt
CN(C)c1cccc(/C=C2\CC3(OC(=O)c4ccc(F)cc4)CCCN2C3)c1 (centres undefined) | -6.2 | -4.0 | nt | -0.4 | 1.1 | nt | nt
COCn1c(-c2ccc(OC)cc2)nc2ccccc21 | 0.1 | 6.0 | -5.0 | -5.9 | -15.0 | nt | nt
Cc1ccc(C(C(=O)NCc2ccco2)N(CCc2ccccc2)C(=O)Cn2nnc3ccccc32)o1 (centres undefined) | -14.6 | -10.4 | 7.1 | 10.1* | 6.6 | 18.1 | 10.4*
O=C(COc1ccccc1Cl)Nc1ccc(CN2CCCCC2)cc1 | -1.8 | -3.5 | -3.4 | -6.2 | -0.3 | nt | nt
Cc1nn(C)cc1C(C(=O)NC1CCCCC1)N(C(=O)Cc1cccs1)c1ccc(F)cc1 (centres undefined) | 1.9 | 1.6 | -4.9 | -5.6 | -9.0 | nt | nt
CNc1cc(-n2nc(C)cc2-c2ccccc2)ncn1 | 2.4 | 0.1 | -8.3 | -7.9 | 1.2 | nt | nt
Cc1ccc(CNC(=O)Cn2ccc3cc(S(=O)(=O)N4CCCCCC4)ccc32)cc1 | -0.8 | 0.3 | 13.3 | 8.8* | 3.3 | -3.4 | 7.4
CCCCNC(=O)C[C@H]1C[C@@]2(C(=O)OC)C(=C[C@H](C(C)C)O[C@@H]2C2CC2)N(Cc2ccc3c(c2)OCO3)C1=O | -7.5 | -8.8 | nt | -3.0 | 1.7 | nt | nt
Cc1ccccc1CNC(=S)OC1CCC12CCC(c1ccccc1)CC2 (centres undefined) | -2.1 | 0.7 | nt | -3.4 | -4.9 | nt | nt
COc1ccccc1NC(=O)c1c([N+](=O)[O-])c(C(C)(C)C)nn1C | -6.5 | -3.7 | 4.0 | 8.6* | 2.1 | 0.4 | 1.6
O=C(NC1CCCCN(Cc2cccc(F)c2)C1=O)c1ccc(F)cc1 (centres undefined) | -3.7 | 3.2 | nt | -4.6 | -4.5 | nt | nt
COc1cccc(NC(=O)Cc2csc(NC(=O)Nc3ccccc3OC)n2)c1 | -6.9 | -0.8 | 13.8 | 10.4* | 2.9 | 34.8* | 17.8*
CC1(C)CC(=O)C(C2(O)C(=O)Nc3ccccc32)CO1 (centres undefined) | 5.5 | -0.9 | -7.3 | -5.7 | -1.6 | nt | nt
Nc1ncnc2c1ncn2[C@@H]1O[C@H](CNCc2ccc(-c3cc(C(F)(F)F)ccc3Cl)o2)[C@@H](O)[C@H]1O | 2.9 | -1.7 | -10.4 | 10.0* | 6.1 | -5.5 | 2.3
CCC(C)Sc1ccc([C@@H]2[C@@H]3C(=O)N(CC)C(=O)[C@@H]3[C@]3(C(=O)OC)CCCCN23)cc1OC (some centres undefined) | 1.9 | 2.0 | 9.9 | 9.2* | 12.6 | -2.6 | 6.6
Cc1ccc(S(=O)(=O)N(C)CC(O)Cn2c3ccccc3c3ccccc32)cc1 (centres undefined) | -19.6 | -18.5 | 23.9 | 11.2* | 16.2 | 21.4* | 11.3*
Cc1ccc2c(c1)N(CCCC(=O)N(C)Cc1ccccc1Cl)C(=O)CO2 | -0.3 | -8.8 | nt | 1.3 | -1.1 | nt | nt
COC(=O)[C@]12C[C@H](CC(=O)NCC34CC5CC(CC(C5)C3)C4)C(=O)N(CCC3=CCCCC3)C1=C[C@H](C(C)C)O[C@@H]2C1CC1 | 2.3 | 3.5 | nt | 1.1 | 12.2 | nt | nt
CN(CC(=O)Nc1ccc(Cl)c(C(F)(F)F)c1)C(=O)c1cccnc1Sc1ccccc1 | 0.8 | -0.6 | 18.5 | 11.9* | 7.7 | 27.1* | 9.7*
SMILES | NPR2 activator | GC-A act | FAS TE block | ADAM17 inh | ADAM10 inh | ADAM10 ctr | ADAM17 confirm
CC1Cc2ccccc2N1C(=O)c1ccc(N2CCCCC2)c([N+](=O)[O-])c1 (centres undefined) | 9.4 | 0.0 | 16.5 | 2.4 | 6.0 | nt | nt
Cc1c(NC(=O)c2cccc(NC(=O)c3ccco3)c2)cccc1C(=O)O | 11.0 | 6.5 | -5.4 | 9.0* | 5.6 | -7.2 | -0.8
O=C(NCc1ccco1)c1ccc(F)c(S(=O)(=O)N2CCCCC2)c1 | 3.5 | -2.9 | -3.2 | -1.1 | 2.7 | nt | nt
COc1ccccc1N(CC(O)Cn1c2ccccc2c2ccccc21)S(=O)(=O)c1ccccc1 (centres undefined) | -12.2 | -26.0 | 18.8 | 5.8 | 7.9 | nt | nt
Cc1ccccc1NC(=S)/C(=C(\[O-])c1cc(C)n(Cc2ccccc2Cl)c1C)[n+]1ccccc1 | -2.0 | -11.1 | -2.3 | 12.2* | 14.5 | 23.9* | 9.4*
Cc1ccccc1C(=O)N1CCN(c2ccc(NC(=O)c3ccco3)cc2Cl)CC1 | 4.4 | 4.5 | 6.5 | -0.5 | -0.2 | nt | nt
CC(=O)Nc1cccc(Oc2cc(C#N)c(C#N)cc2N2CCCCCC2)c1 | 7.0 | 12.6 | 39.3 | 3.5 | -3.2 | nt | nt
NS(=O)(=O)c1ccc(N/N=C2/CCCCC2C2CCCCC2)c([N+](=O)[O-])c1 (centres undefined) | -7.3 | -11.3 | 29.7 | 11.7* | 18.2 | 17.4 | 8.7*
CCOC(=O)[C@]12CCCCC/C=C\1N(CCc1ccc(Cl)cc1)C(=O)[C@H]2CC(=O)NCC1CCCCC1 | 2.1 | -2.7 | nt | 6.1 | 12.1 | nt | nt
CCNC(=O)C1CN(S(=O)(=O)c2ccccc2)CCN1S(=O)(=O)c1ccccc1 (centres undefined) | 2.1 | -0.9 | -8.1 | -5.3 | 6.9 | nt | nt
Cc1ccc(NC(=O)c2cc([N+](=O)[O-])ccc2NCc2cccnc2)cc1 | 4.1 | 8.3 | 48.9 | 9.2* | 11.8 | 15.4 | 8.6
O=C(CCc1c[nH]c2ccccc12)OCC(=O)c1ccccc1 | 5.2 | 0.9 | 9.5 | 0.1 | 2.5 | nt | nt
Cc1ccc(NC(=O)c2ccccc2OCC(=O)Nc2ccccc2F)cc1S(=O)(=O)N(C)C | 5.9 | 5.8 | 18.7 | 10.6* | 4.4 | 41.7* | 24.6*
CCc1cc(-c2nnn(CCC3COCCO3)c2CC)ccc1-c1cn(CCc2c[nH]c3ccccc23)nn1 (centres undefined) | 2.4 | 1.9 | 19.9 | 8.6* | -0.7 | 15.3 | 9.4*
COc1cc(NC(=O)Cn2nnc(-c3ccccc3N)n2)cc(OC)c1 | -5.1 | -2.2 | 9.7 | 9.6* | 17.6 | 0.0 | 1.0
O=C(C[C@@H]1C/C=C\CCC(=O)OC[C@@H]2CCCN2C1=O)N[C@@H](CO)Cc1ccccc1 | -1.6 | 0.7 | -6.6 | 8.9* | 2.9 | 4.4 | 2.8
CC(Sc1nc2ccccc2s1)C(=O)N(C)Cc1ccccc1 (centres undefined) | -5.6 | -3.2 | 15.6 | 8.8* | -2.1 | 5.4 | 3.9
O=C(/C=C/c1ccc(N2CCCCC2)c([N+](=O)[O-])c1)c1ccc(O)cc1 | -5.6 | 2.9 | 7.3 | 9.4* | 15.6 | 25.8* | 14.2*

Compound activity as filed in PubChem.
